Experimental data from PubChem BioAssay AID2417 (National Center for Advancing Translational Sciences (NCATS), 2010).
The whole screen tested about 140,000 compounds, of which about 4,300 (3.1%) were called active. Roughly 21% stayed inconclusive and do not appear here. The sample holds actives, similar compounds and a random draw of the others, so the mix is not that of the screen. Values without a mark were called inactive.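 The calls were made as follows: active = readout at or below -70, meaning at least 70% loss of cells showing the perinucleolar compartment, a nuclear body marking cancer cells; inconclusive = readout between -30 and a set limit; inactive = the rest.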

Experiment: High Content Assay for Compounds that inhibit the Assembly of the Perinucleolar Compartment;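 also: plate controls were DMSO wells for no effect and camptothecin positive control wells for full effect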
Conditions: PC3M PTB-GFP, PNC prevalence imaging, 16 h; at 10 µM; hits give low values
Method in brief: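 PC3M cells stably expressing PTB-GFP, 750–1000 cells/well, treated 16 h at 37 °C with compound (23 nl of library stock), in duplicate. After paraformaldehyde fixation and Hoechst stain, imaged at 20x; PNC prevalence scored by image analysis.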
With `COc1ccc(NC(=O)Cn2c(=O)n(Cc3ccco3)c(=O)c3ccccc32)cc1` the activity change (PNC), negative = inhibition was -2.68%. In the case of `O=C(Nc1nc2ccccc2s1)c1ccc2c(c1)OCO2`, the activity change (PNC), negative = inhibition is reported as 62.8%. Compound `COc1ccccc1NC(=O)CCCc1c[nH]c2ccccc12` has an activity change (PNC), negative = inhibition of -4.48%. For `CC1Cc2nc(SCC(=O)Nc3ccccc3F)n(C)c(=O)c2S1` (stereo not drawn), the activity change (PNC), negative = inhibition was -100% (active). With `O=C(COC(=O)/C=C/c1cccc(Cl)c1)NCCc1ccccc1` the activity change (PNC), negative = inhibition was -23.6%. With `CC1Cc2ccccc2N1C(=O)CSc1nnc(-c2ccc(S(=O)(=O)N3CCCC3)cc2)n1C` (stereo not drawn) the activity change (PNC), negative = inhibition was -4.26%. Work on `CC(=O)c1ccc(OCCN2CCOCC2)cc1` yielded an activity change (PNC), negative = inhibition of 20.1%. For `O=C(NC(=S)NC1CCSC1=O)c1ccccc1F` (stereo not drawn), the activity change (PNC), negative = inhibition was 12.8%. Work on `C=CCn1c(N)cc(=O)nc1SCC(=O)Nc1cccc2ccccc12` yielded an activity change (PNC), negative = inhibition of 69%. `COc1ccccc1Nc1ncnc2c1oc1ccccc12` gave an activity change (PNC), negative = inhibition of 52.9%. In the case of `CCOC(=O)CNC(=O)/C=C/c1c(Cl)cccc1Cl`, the activity change (PNC), negative = inhibition is reported as -123% (active). `O=C(NCCc1ccccc1)C1CCC(Cn2c(=O)c3ccccc3n(Cc3cccnc3)c2=O)CC1` (stereo not drawn) gave an activity change (PNC), negative = inhibition of 13.2%. In the case of `COc1ccc(NC(=O)c2c(SC)nsc2SC)cc1`, the activity change (PNC), negative = inhibition is reported as -6.12%. Work on `O=C(O)CC(c1ccccc1)n1cnnn1` (stereo not drawn) yielded an activity change (PNC), negative = inhibition of 2.72%. With `Cc1c(Cl)cccc1NC(=O)Nc1ccc(C(=O)N2CCCC2)cc1` the activity change (PNC), negative = inhibition was -83.7% (active). For `Cc1cnc(NC(=O)CSc2nnc(-c3ccccc3)n2Cc2ccccc2)s1`, the activity change (PNC), negative = inhibition was -8.74%. Compound `O=C(CN1CCN(CC(=O)Nc2ccc3c(c2)OCO3)CC1)Nc1ccc(F)cc1` has an activity change (PNC), negative = inhibition of -20.9%. `Cc1ccc(C(C)NC(=O)Cn2nc(C)c([N+](=O)[O-])c2C)cc1` (stereo not drawn) gave an activity change (PNC), negative = inhibition of 1.18%. With `O=C(NC1CC1)c1cccc(Br)c1` the activity change (PNC), negative = inhibition was 8.13%. `COc1ccc(CCNC(=O)c2ccco2)cc1` gave an activity change (PNC), negative = inhibition of 24.7%. For `COc1cccc2c(C)c(C(=O)O)[nH]c12`, the activity change (PNC), negative = inhibition was -100% (active). With `CCN(CC)c1ccc(C2C3CCCCC3(O)CCN2CC(=O)Nc2ccccc2)cc1` (stereo not drawn) the activity change (PNC), negative = inhibition was -22.9%. In the case of `Cc1ccc(S(=O)(=O)NC(C)C(=O)Nc2ccccc2C(=O)N2CCCC2)cc1` (stereo not drawn), the activity change (PNC), negative = inhibition is reported as 12.1%. With `O=C(Nc1c2c(nc3ccccc13)CCCC2)c1ccccc1Br` the activity change (PNC), negative = inhibition was -109% (active). `CC(CNc1ccc([N+](=O)[O-])cc1)NC(=O)c1ccccc1Br` (stereo not drawn) showed an activity change (PNC), negative = inhibition of 3.05%. `CCCCCOc1ccc(/C=C/C(=O)NCCc2nc3ccccc3[nH]2)cc1OC` gave an activity change (PNC), negative = inhibition of 37%. Compound `O=C(COC(=O)c1c2c(nc3ccccc13)/C(=C\c1cccs1)CCC2)Nc1ccccc1Cl` has an activity change (PNC), negative = inhibition of -25.2%. For `CC1CN(S(=O)(=O)c2ccccc2)C(C)CN1S(=O)(=O)c1ccccc1` (stereo not drawn), the activity change (PNC), negative = inhibition was -100% (active). `Cc1ccc(NC(=S)NC(=O)c2ccc(-c3ccccc3)cc2)c(C)c1` showed an activity change (PNC), negative = inhibition of 6.22%. `Cc1ccc(OC(=O)CCC(=O)Nc2ccc(Br)cc2)cc1` showed an activity change (PNC), negative = inhibition of -25%. For `O=c1oc2cc(O)ccc2cc1-c1ccc(F)cc1`, the activity change (PNC), negative = inhibition was 13%. For `CCO/N=C(/C)c1c(O)cc(-c2ccccc2)n(-c2ccccc2)c1=O`, the activity change (PNC), negative = inhibition was 36.7%. For `Cc1cc(Oc2ccccc2)nc(N2CCOCC2)n1`, the activity change (PNC), negative = inhibition was 31.1%. With `O=C1/C(=C\c2cccnc2)CN(Cc2ccccc2)C/C1=C\c1cccnc1` the activity change (PNC), negative = inhibition was -112% (active). With `CCOC(=O)c1c(NC(C)=O)sc2c(O)c(Br)ccc12` the activity change (PNC), negative = inhibition was -80.8% (active). `CCOC(=O)C1=C(C)NC(=O)NC1c1ccccc1` (stereo not drawn) showed an activity change (PNC), negative = inhibition of 2.37%. Work on `COc1ccc(C2CC(c3cccs3)=NN2C(=O)COC(=O)c2cc3ccccc3cc2O)cc1OC` (stereo not drawn) yielded an activity change (PNC), negative = inhibition of -16.9%. `CCOC(=O)COc1ccc([N+](=O)[O-])cc1` gave an activity change (PNC), negative = inhibition of 14.3%. For `COCCOC(=O)C1=C(C)Nc2nc(C)nn2C1c1ccccc1` (stereo not drawn), the activity change (PNC), negative = inhibition was -12.5%. With `Cc1occc1C(=O)NNC(=S)NCC(C)C` the activity change (PNC), negative = inhibition was -25.7%. Compound `Cc1ccc(CN2CCN(/N=C/c3cccnc3)CC2)c(C)c1` has an activity change (PNC), negative = inhibition of -5.48%. Compound `CC1=C[C@H]2Cc3cc(C)cc(C)c3S(=O)(=O)[C@@H]2C=C1` has an activity change (PNC), negative = inhibition of 28.1%. `O=C(c1cc(-c2ccc(O)cc2)on1)N1CCCc2ccccc21` gave an activity change (PNC), negative = inhibition of -28.7%.
